Source: PubChem BioAssay (several laboratories)
A1 inh: inhibitors of the anti-apoptotic protein A1, read as caspase activation; actives 0.066% (n = 330,000); MEF A1-2A-BIM cells, Caspase-Glo 3/7 luminescence, 3 h; percent of clofoctol response, vehicle zero; AID 2462; caspase activation, % (concentration not given with the values);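 active means over half of replicate activation scores above 10%, or exactly half above 10 with the replicate mean above 10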
TLR4-MyD88 BLA: TLR4-MyD88 interaction inhibition in cells | HeLa CL3-4 TLR4/MyD88 BLA complementation, FRET ratio | O00206+Q99836 | inhibition, % at 8.4 µM | actives 0.18% (n = 200,000); in the data active means inhibition above about 25%
TLR9-MyD88 inh: blocks human TLR9 binding to MyD88 | Q9NR96+Q99836 | CHO BLA complementation TLR9-MyD88, CCF4 FRET ratio | inhibition, % at 4.98 µM | actives 0.21% (n = 340,000);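 active means inhibition above the mean over all tested compounds plus 3 SD, cut at about 21% in these data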
B2AR ag: human beta-2 adrenergic receptor agonism by FAP. P07550. Am2.2-beta2AR cells, FAP receptor internalization, flow cytometry. response, % (no concentration beside the values). actives 0.43% (n = 340,000). AID 504454;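 active means response above a set limit, near 3 SD of response in nonfluorescent compounds, cut at about 42% in these data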
NOD2 RIPK2 PPI: blocks binding of human NOD2 to RIPK2; inhibition, % at 4.98 µM; CHO BLA complementation NOD2-RIPK2, CCF4 ratio; AID 624267; O43353; actives 0.38% (n = 360,000); in the data active means inhibition above about 21%
Target sequence (O43353 whole entry, looked up): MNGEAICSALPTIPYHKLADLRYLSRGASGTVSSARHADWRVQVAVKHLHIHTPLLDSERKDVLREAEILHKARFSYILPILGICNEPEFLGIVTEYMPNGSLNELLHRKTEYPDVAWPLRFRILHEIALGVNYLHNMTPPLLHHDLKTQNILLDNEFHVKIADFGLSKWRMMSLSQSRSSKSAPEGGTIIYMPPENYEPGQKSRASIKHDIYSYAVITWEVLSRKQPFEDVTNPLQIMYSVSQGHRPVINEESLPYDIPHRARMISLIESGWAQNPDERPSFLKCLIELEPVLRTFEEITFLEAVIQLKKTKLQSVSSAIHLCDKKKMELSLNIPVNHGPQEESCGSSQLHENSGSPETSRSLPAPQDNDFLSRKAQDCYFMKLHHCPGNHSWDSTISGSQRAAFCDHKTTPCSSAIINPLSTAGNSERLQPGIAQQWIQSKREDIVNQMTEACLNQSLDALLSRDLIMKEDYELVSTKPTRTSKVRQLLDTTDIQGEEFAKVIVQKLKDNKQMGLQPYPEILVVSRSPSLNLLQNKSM
NTR1 agonist: agonists of human neurotensin receptor NTR1; AID 493036; actives 0.17% (n = 330,000); NTR1-U2OS beta-arrestin-GFP spot imaging, agonist mode; P30989; activation, % at 20 µM;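 active means activation at or above 40% of the spot to cytoplasm intensity ratio, with at least 20 cells analyzed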
Hits are given with their value; n = inactive; x = not tested or not shown. In the library only some 0.97% were active in any assay of this set; here they are far more common.

SMILES | A1 inh | TLR4-MyD88 BLA | TLR9-MyD88 inh | B2AR ag | NOD2 RIPK2 PPI | NTR1 agonist
CCCCNc1c(-c2ccc(-c3ccc(OC)cc3)c(OC)c2)nc2ccccn12 | x | x | n | 46 | n | n
O=S(=O)(Cc1ccccc1)N(O)c1ccccc1 | n | x | n | 77 | n | n
Nc1cccc(N2C(=O)c3cccc4c(N)ccc(c34)C2=O)c1 | n | x | n | n | n | n
CC1=CC(c2ccc(Cl)cc2)n2nc(N3C(=O)CCC3=O)nc2N1 (stereo not given) | n | n | n | n | n | n
COc1ccc(-c2nn(-c3ccccc3)cc2/C=N/NC(=O)c2ccc(Br)o2)cc1 | n | n | n | 61 | n | n
COc1ccccc1C1CC(=O)Nc2c1c(=O)n(C)c(=O)n2C (stereo not given) | n | n | n | n | n | n
Cc1ccc(C)c(Nc2ccc3nonc3c2[N+](=O)[O-])c1 | n | x | n | n | n | n
CC1(C)C[C@H](O)[C@]2(CO)[C@H](O)C[C@]3(C)C(=CCC4[C@@]5(C)CC[C@H](O)C(C)(C)C5CC[C@]43C)[C@@H]2C1 (stereo not given in full) | 14 | x | n | n | n | n
CC(=C/C(=O)O)/C=C/c1ccc([N+](=O)[O-])cc1 | n | n | n | 52.1 | n | x
CCOc1ccc(NC(=O)NC23CC4CC(CC(C4)C2)C3)cc1 | n | n | n | n | n | n
Cc1cc(=O)oc2cc(OCc3ccc(C(=O)OCC(=O)Nc4ccc(N(C)C)cc4)cc3)ccc12 | x | n | n | 49.1 | n | n
CCc1ccc(OCC(=O)N/N=C(\C)c2ccccc2OC(F)F)cc1 | n | n | n | n | n | n
CN=c1scc(C)n1/N=C/c1ccc(O)c(O)c1O | n | n | n | 69 | n | n
O=C(CS(=O)(=O)Cc1ccccc1)Nc1ccc(S(=O)(=O)N2CCCCCC2)cc1 | n | n | n | n | n | n
CC(=O)Nc1ccc(NC(=O)C(C)OC(=O)/C=C/c2cn(-c3ccccc3)nc2-c2cccnc2)cc1 (stereo not given) | 16 | n | n | n | n | n
CC(C)(C)C1CCc2c(C(=O)N/N=C/c3cccs3)csc2C1 (stereo not given) | n | n | n | 94.3 | n | n
O=C(c1ccc2nc3ccc(Cl)cc3c(=O)n2c1)N1CCOCC1 | n | n | n | n | n | n
O=C(CSc1ncccc1C(=O)O)NC1CCCCC1 | 5.5 | x | n | n | n | n
CCCC(C)C(=O)Nc1ccc(S(=O)(=O)N2CCCC2)cc1 (stereo not given) | n | x | n | n | n | n
CCN1C/C(=C/c2cccc([N+](=O)[O-])c2)C(=O)/C(=C/c2cccc([N+](=O)[O-])c2)C1 | n | n | n | 87 | n | x
CN1CCN(S(=O)(=O)c2cc([N+](=O)[O-])ccc2N/N=C/c2ccc(Cl)cc2)CC1 | n | n | n | n | n | n
CC(C)(C)C1CCc2c(C(=O)NNC(=O)/C=C/C(=O)O)csc2C1 (stereo not given) | n | n | n | 47.8 | n | n
O=C(O)Cc1sc(NCc2ccco2)nc1-c1ccccc1 | n | x | n | n | n | n
C=C(CN(C)C)C(=O)c1cc(C)ccc1C | x | x | n | n | 45 | x
CN(C)CCCNC(=O)C[C@H]1C[C@H](C(=O)N2CCOCC2)[C@@]2(CCC3CCCC3)c3[nH]c4cc(-c5ccco5)ccc4c3CCN2C1=O | x | x | n | 63.1 | n | n
Cc1cccc2sc(NNC(=O)c3ccc(S(=O)(=O)N4CC(C)CC(C)C4)cc3)nc12 (stereo not given) | n | n | n | 48 | n | n
CC(=O)OC[C@]12CC[C@H]3[C@@](C)(CC[C@H]4C(C)(C)CCC[C@]34C)[C@@H]1C[C@H](C1=CC(=O)O[C@H]1OC(C)=O)O2 | 62 | x | x | x | x | n
Cn1nnnc1Sc1ncnc2scc(-c3cccc4ccccc34)c12 | n | x | n | n | n | n
O=C(Cn1ncc(Cl)c(Cl)c1=O)NC1CCCCC1 | n | x | n | n | n | n
COc1cccc(-n2nc(C(N)=O)c(O)cc2=O)c1 | n | n | n | n | n | n
